Screens (PubChem BioAssay)
Compounds with a hit are over-represented: about 10% of the library has one in this group of screens.
HCT116 PTEN-null = PTEN-deleted cell growth suppression; 140,000 compounds, 1.2% hits; AID 827; viability, % at 10 µM; HCT116 PTEN-null viability, CellTiter-Glo, 60 h; active compounds read low;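 active = viability at or below a set limit, 4 SD under the median of all tested compounds, cut at about 3.7% in these data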;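 also: PTEN knockout HCT116 line with beta catenin targeted HCT116 as companion control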
p97 ATPase inh = inhibitors of human p97 ATPase; P55072; recombinant p97 ATPase, Kinase-Glo ATP luminescence, 3 h; inhibition, % at 8 µM; 220,000 compounds, 0.42% hits; in the data active = inhibition above about 15%;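 also: 0% = DMSO vehicle and 100% = wells lacking enzyme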
Target sequence (P55072 whole entry, looked up): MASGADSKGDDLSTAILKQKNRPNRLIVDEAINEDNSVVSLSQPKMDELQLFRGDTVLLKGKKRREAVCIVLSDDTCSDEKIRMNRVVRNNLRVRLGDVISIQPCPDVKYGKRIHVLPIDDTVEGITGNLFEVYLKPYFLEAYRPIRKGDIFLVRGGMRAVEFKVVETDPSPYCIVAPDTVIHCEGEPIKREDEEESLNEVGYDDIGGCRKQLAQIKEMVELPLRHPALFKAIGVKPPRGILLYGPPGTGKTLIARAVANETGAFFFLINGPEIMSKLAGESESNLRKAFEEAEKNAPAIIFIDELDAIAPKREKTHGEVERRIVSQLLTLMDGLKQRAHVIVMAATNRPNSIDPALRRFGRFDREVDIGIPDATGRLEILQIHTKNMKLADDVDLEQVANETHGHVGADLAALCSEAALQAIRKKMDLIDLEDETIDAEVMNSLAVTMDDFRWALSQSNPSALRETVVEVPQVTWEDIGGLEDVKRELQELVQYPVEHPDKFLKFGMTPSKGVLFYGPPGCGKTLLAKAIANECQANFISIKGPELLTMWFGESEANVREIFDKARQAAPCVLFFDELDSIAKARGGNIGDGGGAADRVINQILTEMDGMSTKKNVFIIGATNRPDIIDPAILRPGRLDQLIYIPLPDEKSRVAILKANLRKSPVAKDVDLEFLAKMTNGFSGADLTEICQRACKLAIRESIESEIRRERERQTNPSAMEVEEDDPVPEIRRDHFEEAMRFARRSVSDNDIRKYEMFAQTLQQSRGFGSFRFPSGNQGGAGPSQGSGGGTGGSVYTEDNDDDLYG
ROMK primary = human ROMK K+ channel modulation, primary screen; 130,000 compounds, 2% hits; B-score at 10 µM; P48048; Tet-inducible ROMK, thallium flux fluorescence; actives lie on both sides;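 active = signal ratio slope over the read window, or its plate-corrected B-score, at least 3 SD from the plate mean, either direction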;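 also: B-score of the F/F0 ratio slope over 7 to 12 s after thallium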
Lmaj promast = inhibitors of Leishmania major promastigote growth | inhibition, % at 10 µM | 200,000 compounds, 9% hits | Leishmania major promastigotes, resazurin fluorescence viability | AID 1063; in the data active = inhibition above about 50%;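 also: promastigotes grown with compound for 44 hours at 28 °C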
INS promoter inh = TRM-6 insulin promoter activity inhibition. TRM-6 cells (human fetal islet line), insulin promoter-eGFP reporter, imaging; reporter expression induced with tamoxifen. inhibition, % at 2 µM. 130,000 compounds, 0.9% hits;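 active = inhibition above the mean plus 3 SD, with well images judged a real hit on visual review, cut at about 60% in these data, passing the limit was not always enough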
bCat KO growth = beta-catenin-lacking colon tumor cell growth suppression; AID 818; HCT116 beta-catenin knockout viability, CellTiter-Glo, 60 h; active compounds read low; 140,000 compounds, 1.5% hits; viability, % at 10 µM;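 active = viability at or under a set limit, the compound median less 4 SD, cut at about 6% in these data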;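 also: 0% = Hyamine 1622 control at 20 µM and 100% = untreated cell control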
Starred values were filed as active, the others as inactive.

How did CC(C)(C)c1ccc(/C([O-])=C(/C(=S)NCc2ccco2)[n+]2ccccc2)cc1 do in these assays?
HCT116 PTEN-null: 80; p97 ATPase inh: 3; ROMK primary: 0.27; Lmaj promast: 3; bCat KO growth: 84

How did CCOc1cc(NC(=O)c2ccccn2)c(OCC)cc1NC(=O)c1ccccc1 do in these assays?
p97 ATPase inh: 2; ROMK primary: -0.33; Lmaj promast: 0; INS promoter inh: 46

How did O=C(Cc1ccc(Cl)cc1)NNS(=O)(=O)c1ccc([N+](=O)[O-])cc1 do in these assays?
HCT116 PTEN-null: 107; p97 ATPase inh: -3; ROMK primary: 0.0055; Lmaj promast: 68*; INS promoter inh: -55; bCat KO growth: 93

What do the screens show for `CCc1nnc(NC(=O)C2Cc3ccccc3CN2S(=O)(=O)c2ccc(C)cc2)s1` (stereo unspecified)?
HCT116 PTEN-null: 72; p97 ATPase inh: 6; Lmaj promast: 39; INS promoter inh: -103; bCat KO growth: 65

Results for COc1ccc(/C=C/C(O)=C2/C(=O)NC3(C)CC2c2ccccc2O3)c(OC)c1OC (stereo unspecified) ?
p97 ATPase inh: 4; ROMK primary: -0.75; Lmaj promast: 47; INS promoter inh: 47

How did CN1/C(=C\C(=O)c2cccnc2)C(C)(C)c2ccccc21 do in these assays?
HCT116 PTEN-null: 86; p97 ATPase inh: 1; ROMK primary: -1.6; Lmaj promast: 7; INS promoter inh: -63; bCat KO growth: 85

What do the screens show for `Cc1ccc(N2C(=O)C3C4CC(=O)C(c5ccccc54)C3C2=O)cc1` (stereo unspecified)?
HCT116 PTEN-null: 105; p97 ATPase inh: 2; Lmaj promast: 7; INS promoter inh: -3; bCat KO growth: 111

Results for Cc1cc(NC(=O)CSc2nnc(-c3ccncc3)n2-c2ccc(F)cc2)no1 ?
p97 ATPase inh: 4; ROMK primary: 1.1; Lmaj promast: 10

How did O=S(=O)(CCc1ccccc1)N1CCOCC1 do in these assays?
HCT116 PTEN-null: 96; p97 ATPase inh: 4; Lmaj promast: -8; INS promoter inh: 33; bCat KO growth: 102

Results for CCOC(=O)C1=C(C)NC(C)=C(C(=O)OCC)C1c1ccc(OC)cc1 ?
HCT116 PTEN-null: 59; p97 ATPase inh: -2; Lmaj promast: 65*; bCat KO growth: 64

What do the screens show for `O=C(O)C1CCC(CNCc2cccnc2)CC1` (stereo unspecified)?
p97 ATPase inh: 2; Lmaj promast: -4; INS promoter inh: -14

What do the screens show for `COCCn1nnnc1CN(CCc1ccc(OC)c(OC)c1)Cc1cc2ccc(C)cc2[nH]c1=O`?
HCT116 PTEN-null: 94; p97 ATPase inh: -2; Lmaj promast: 97*; bCat KO growth: 80

Results for CCN(CCC(=O)Nc1ccc(Br)c(C)c1)Cc1ccccc1 ?
HCT116 PTEN-null: 56; p97 ATPase inh: 0; ROMK primary: -1.4; Lmaj promast: 92*; INS promoter inh: -6; bCat KO growth: 55

Results for CCOc1ccc2[nH]c(=O)c(CN(CCc3ccccc3)C(=O)c3cnccn3)cc2c1 ?
HCT116 PTEN-null: 85; p97 ATPase inh: 1; Lmaj promast: 20; INS promoter inh: 0; bCat KO growth: 89

Results for COc1ccc(C2c3c(ncn(CCN4CCOCC4)c3=N)Oc3ccc4ccccc4c32)cc1 (stereo unspecified) ?
HCT116 PTEN-null: 1.1*; p97 ATPase inh: 3; ROMK primary: -1.5; Lmaj promast: 100*; INS promoter inh: -11; bCat KO growth: 1.5*

How did CCNC(=S)Nc1cc(OCC)c(N2CCOCC2)cc1OCC do in these assays?
HCT116 PTEN-null: 92; p97 ATPase inh: 8; Lmaj promast: 64*; INS promoter inh: 8; bCat KO growth: 96

Results for CCOc1ccc2c(c1)N(C(=O)CN1C(=O)CCC1=O)C(C)(C)C=C2C ?
HCT116 PTEN-null: 84; p97 ATPase inh: 0; Lmaj promast: -6; INS promoter inh: -26; bCat KO growth: 91

Results for CCOC(=O)C1(Cc2cccc(OC)c2)CCN(Cc2ccc(OC)c(O)c2)CC1 ?
p97 ATPase inh: 1; ROMK primary: -0.72; Lmaj promast: 85*

How did CCNc1nc(NCC)nc(N/N=C/c2ccc(Br)cc2)n1 do in these assays?
p97 ATPase inh: 0; ROMK primary: 1.1; Lmaj promast: 50*

What do the screens show for `CC(C)=CCN1CCN(CCC2=C(C)CCCC2(C)C)CC1CCO` (stereo unspecified)?
p97 ATPase inh: 2; ROMK primary: -2.9; Lmaj promast: 80*

How did CN1/C(=C/C(=O)c2nc(S(C)(=O)=O)ncc2Cl)C(C)(C)c2ccccc21 do in these assays?
HCT116 PTEN-null: 2.6*; p97 ATPase inh: 2; Lmaj promast: 83*; bCat KO growth: 2.0*

Results for CCC(C)c1ccccc1NC(=O)CN1CCN(C/C=C/c2ccccc2)CC1 (stereo unspecified) ?
HCT116 PTEN-null: 59; p97 ATPase inh: -5; Lmaj promast: 96*; INS promoter inh: 8; bCat KO growth: 61

What do the screens show for `CNC(=S)N/N=C/c1ccc(-c2cc([N+](=O)[O-])ccc2Cl)o1`?
p97 ATPase inh: 3; ROMK primary: -0.011; Lmaj promast: -1

Results for CCCSC1=C(C#N)C(c2cccs2)C(C(=O)Nc2ccccc2)=C(C)N1 (stereo unspecified) ?
HCT116 PTEN-null: 60; p97 ATPase inh: 0; Lmaj promast: 89*; INS promoter inh: -258; bCat KO growth: 72

Results for O=c1[nH]c(CSc2ncccn2)nc2c1cnn2-c1ccccc1 ?
HCT116 PTEN-null: 99; p97 ATPase inh: -1; Lmaj promast: 54*; INS promoter inh: -5; bCat KO growth: 89

What do the screens show for `O=C(NCCO)c1cc([N+](=O)[O-])cc2c1C=Cc1ccccc1O2`?
p97 ATPase inh: 5; ROMK primary: 0.84; Lmaj promast: 95*; INS promoter inh: -8

How did O=C(/C=C/c1c(F)cccc1Cl)Nc1ccncc1 do in these assays?
HCT116 PTEN-null: 57; p97 ATPase inh: 5; ROMK primary: 1.6; Lmaj promast: 43; INS promoter inh: -36; bCat KO growth: 38

Results for COc1cc(NC(=O)c2ccccc2)c(OC)cc1NC(C)=O ?
HCT116 PTEN-null: 100; p97 ATPase inh: 2; Lmaj promast: 3; INS promoter inh: 41; bCat KO growth: 104

What do the screens show for `CCOC(=O)c1[nH]c(C=O)c(C(=O)OCC)c1C`?
p97 ATPase inh: 4; Lmaj promast: 88*; INS promoter inh: -364

What do the screens show for `COc1ccccc1NC(=O)COc1ccc(Br)cc1CO`?
HCT116 PTEN-null: 88; p97 ATPase inh: 1; ROMK primary: 1.7; Lmaj promast: -2; INS promoter inh: 38; bCat KO growth: 88

What do the screens show for `O=C(CC1C(=O)N(c2ccccc2)C(=S)N1c1ccccc1)c1ccc(Br)cc1` (stereo unspecified)?
HCT116 PTEN-null: 81; p97 ATPase inh: 5; ROMK primary: 0.79; Lmaj promast: 51*; INS promoter inh: -21; bCat KO growth: 97

How did CC1Cc2ccccc2N1C(=O)CSc1nnnn1Cc1ccccc1 (stereo unspecified) do in these assays?
HCT116 PTEN-null: 89; p97 ATPase inh: 1; ROMK primary: -0.54; Lmaj promast: -4; INS promoter inh: 19; bCat KO growth: 105

How did COCCCn1c(SCC(=O)NCc2ccco2)nc2sc3c(c2c1=O)CCC3 do in these assays?
HCT116 PTEN-null: 91; p97 ATPase inh: 0; ROMK primary: 0.002; Lmaj promast: 51*; INS promoter inh: -86; bCat KO growth: 90
